From PubChem BioAssay AID1159580 (chemical genetic matrix, 2015)
“And” between values parts separate entries of the source, which are not always exact repeats. Equal values may be shown once. Hit rate of the full screen: of about 5,500 compounds, about 2,000 (36%) were called active. Not shown: some 18% with an inconclusive outcome. Cut-off read from the data, not from the text of the source: active = normalized growth mostly below about 0.91 (no sharp cut-off); inconclusive = no clear call, values can overlap the other calls; inactive = mostly above about 0.92. This is one part of the list.

Assay: chemical genetic growth profiling, strain panel (AID 1159580);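 note: tested at 20 µM; growth read once vehicle control cultures reached saturation at 30 °C; 1 = growth at the plate median or of vehicle wells; lower values mean less growth of the strain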
Settings: growth OD
[1] = S. cerevisiae deletion strains, locus YHR030C, strain SLT2, stronger effect = lower value
[2] = S. cerevisiae deletion strains, locus YHR079C, strain IRE1, stronger effect = lower value
[3] = S. cerevisiae deletion strains, locus YJL095W, strain BCK1, stronger effect = lower value
[4] = S. cerevisiae deletion strains, locus YJR066W, strain TOR1, stronger effect = lower value
[5] = S. cerevisiae deletion strains, locus YLR113W, strain HOG1, stronger effect = lower value
[6] = S. cerevisiae deletion strains, locus YNL183C, strain NPR1, stronger effect = lower value
[7] = S. cerevisiae deletion strains, locus YOR231W, strain MKK1, stronger effect = lower value
[8] = S. cerevisiae deletion strains, locus YPL256C, strain CLN2, stronger effect = lower value
[9] = S. cerevisiae deletion strains, locus YAL040C, strain CLN3, stronger effect = lower value
[10] = S. cerevisiae deletion strains, locus YCL061C, strain MRC1 (second series), stronger effect = lower value
[11] = S. cerevisiae deletion strains, locus YDR150W, strain NUM1, stronger effect = lower value
[12] = S. cerevisiae deletion strains, locus YDR363W, strain ESC2, stronger effect = lower value
[13] = S. cerevisiae deletion strains, locus YER002W, strain NOP16, stronger effect = lower value
[14] = S. cerevisiae deletion strains, locus YMR263W, strain SAP30, stronger effect = lower value
[15] = S. cerevisiae deletion strains, locus YMR307W, strain GAS1, stronger effect = lower value
[16] = S. cerevisiae deletion strains, locus YNL128W, strain TEP1, stronger effect = lower value
[17] = S. cerevisiae deletion strains, locus YNL153C, strain GIM3, stronger effect = lower value
[18] = S. cerevisiae deletion strains, locus YNL175C, strain NOP13, stronger effect = lower value
[19] = S. cerevisiae deletion strains, locus YNL197C, strain WHI3, stronger effect = lower value
[20] = S. cerevisiae deletion strains, locus YNL224C, strain SQS1, stronger effect = lower value
[21] = S. cerevisiae deletion strains, locus YOR083W, strain WHI5 (second series), stronger effect = lower value
[22] = S. cerevisiae deletion strains, locus YGR229C, strain SMI1, stronger effect = lower value
[23] = S. cerevisiae deletion strains, locus YJR075W, strain HOC1, stronger effect = lower value
[24] = S. cerevisiae deletion strains, locus YPL055C, strain LGE1, stronger effect = lower value
[25] = S. cerevisiae deletion strains, locus YPL241C, strain CIN2, stronger effect = lower value
[26] = S. cerevisiae deletion strains, locus YAL013W, strain DEP1, stronger effect = lower value
[27] = S. cerevisiae deletion strains, locus YNL322C, strain KRE1, stronger effect = lower value

Measured: normalized growth

C[N+]12CC[C@@]34c5ccccc5N5C(=O)CC6OCC=C(C1)[C@H](CC32)[C@@H]6C54 (some centres not stated)
inactive: [1] 1.02 | [2] 1 | [3] 0.99 | [4] 0.942 | [5] 0.995 | [6] 0.933 | [7] 0.998 | [8] 0.986

N[C@@H](Cn1cc(I)c(=O)[nH]c1=O)C(=O)O
inactive: [9] 0.979 | [10] 0.992 | [11] 0.988 | [12] 1.01 | [13] 0.979 | [14] 1 | [15] 0.992 | [16] 0.977 | [17] 1.03 | [18] 0.993 | [19] 1 | [20] 0.99 | [21] 0.998

CCCn1c(=O)[nH]c(=O)c2[nH]cnc21
inactive: [9] 1.05 | [10] 1.01 | [12] 1.02 | [13] 0.999 | [22] 1 | [23] 1 | [18] 1.01 | [19] 1.01 | [20] 1 | [21] 1 | [24] 1.02 | [25] 1.01

O=c1[nH]c(=O)n([C@H]2C[C@H](O)[C@@H](CO)O2)cc1/C=C/Br
inactive: [26] 1.02 | [9] 0.98 | [10] 1 | [11] 0.994 | [12] 1.03 | [13] 0.977 | [14] 0.998 | [15] 1.01 | [16] 0.944 | [17] 0.999 | [18] 0.964 | [19] 0.936 | [20] 0.994 | [27] 0.999 | [21] 0.999 | [24] 0.998 | [25] 0.99

CCN(CCCCOC(=O)c1ccc(OC)c(OC)c1)C(C)Cc1ccc(OC)cc1 (configuration not stated)
inactive: [26] 0.982 | S. cerevisiae deletion strains, locus YBR021W, strain FUR4, stronger effect = lower value 0.989 | S. cerevisiae deletion strains, locus YBR229C, strain ROT2, stronger effect = lower value 0.95 | S. cerevisiae deletion strains, locus YCL029C, strain bik1, stronger effect = lower value 0.99 | S. cerevisiae deletion strains, locus YDL035C, strain GPR1, stronger effect = lower value 0.972 | S. cerevisiae deletion strains, locus YDL074C, strain BRE1, stronger effect = lower value 0.987 | S. cerevisiae deletion strains, locus YDL101C, strain DUN1, stronger effect = lower value 0.988 | S. cerevisiae deletion strains, locus YDL134C, strain PPH21, stronger effect = lower value 0.988 | S. cerevisiae deletion strains, locus YDL185W, strain tfp1, stronger effect = lower value 0.991 | S. cerevisiae deletion strains, locus YDL192W, strain arf1, stronger effect = lower value 0.982 | S. cerevisiae deletion strains, locus YDR101C, strain arx1, stronger effect = lower value 0.995 | [11] 0.96 | S. cerevisiae deletion strains, locus YDR162C, strain NBP2, stronger effect = lower value 0.977 | S. cerevisiae deletion strains, locus YDR318W, strain mcm21, stronger effect = lower value 0.999 | S. cerevisiae deletion strains, locus YDR388W, stronger effect = lower value 0.998 | S. cerevisiae deletion strains, locus YDR502C, strain sam2, stronger effect = lower value 0.98 | S. cerevisiae deletion strains, locus YEL061C, strain CIN8, stronger effect = lower value 0.979 | S. cerevisiae deletion strains, locus YER110C, stronger effect = lower value 0.963 | S. cerevisiae deletion strains, locus YER155C, strain BEM2, stronger effect = lower value 0.999 | S. cerevisiae deletion strains, locus YER167W, strain BCK2, stronger effect = lower value 0.989 | S. cerevisiae deletion strains, locus YGL078C, strain dbp3, stronger effect = lower value 0.997 | S. cerevisiae deletion strains, locus YGL086W, strain mad1, stronger effect = lower value 0.965 | S. cerevisiae deletion strains, locus YGL248W, strain PDE1, stronger effect = lower value 0.98 | S. cerevisiae deletion strains, locus YGR078C, strain PAC10, stronger effect = lower value 0.995 | S. cerevisiae deletion strains, locus YGR135W, strain pre9, stronger effect = lower value 1.02 | [22] 0.978 | S. cerevisiae deletion strains, locus YGR252W, strain gcn5, stronger effect = lower value 0.937 | [1] 0.989 and 0.965 | S. cerevisiae deletion strains, locus YHR079C, strain IRE1 (second series), stronger effect = lower value 0.992 | [2] 0.956 | S. cerevisiae deletion strains, locus YHR094C, strain hxt1, stronger effect = lower value 0.989 | S. cerevisiae deletion strains, locus YHR129C, strain ARP1, stronger effect = lower value 0.993 | S. cerevisiae deletion strains, locus YHR200W, strain rpn10, stronger effect = lower value 0.992 | S. cerevisiae deletion strains, locus YIL066C, strain RNR3, stronger effect = lower value 0.968 | S. cerevisiae deletion strains, locus YIL073C, strain SPO22, stronger effect = lower value 0.986 | S. cerevisiae deletion strains, locus YIL125W, strain kgd1, stronger effect = lower value 0.985 | S. cerevisiae deletion strains, locus YIR030C, strain dcg1, stronger effect = lower value 0.978 | [3] 1.03 and 0.98 | S. cerevisiae deletion strains, locus YJL134W, strain LCB3, stronger effect = lower value 0.979 | S. cerevisiae deletion strains, locus YJL168C, strain set2, stronger effect = lower value 0.995 | S. cerevisiae deletion strains, locus YJL187C, strain SWE1 (second series), stronger effect = lower value 1 | S. cerevisiae deletion strains, locus YJR043C, strain POL32, stronger effect = lower value 1.01 | [4] 0.913 | [23] 0.98 | S. cerevisiae deletion strains, locus YKL009W, strain mrt4, stronger effect = lower value 0.95 | S. cerevisiae deletion strains, locus YKL068W, stronger effect = lower value 0.998 | S. cerevisiae deletion strains, locus YKL085W, strain MDH1 (second series), stronger effect = lower value 0.987 | S. cerevisiae deletion strains, locus YKL085W, strain MDH1, stronger effect = lower value 0.987 | S. cerevisiae deletion strains, locus YKL190W, strain CNB1, stronger effect = lower value 0.99 | S. cerevisiae deletion strains, locus YKR001C, strain vps1, stronger effect = lower value 0.988 | S. cerevisiae deletion strains, locus YLR039C, strain RIC1, stronger effect = lower value 0.983 | S. cerevisiae deletion strains, locus YLR058C, strain SHM2, stronger effect = lower value 0.967 | S. cerevisiae deletion strains, locus YLR102C, strain apc9, stronger effect = lower value 0.993 | [5] 0.956 | S. cerevisiae deletion strains, locus YLR262C, strain YPT6, stronger effect = lower value 0.937 | S. cerevisiae deletion strains, locus YLR268W, strain sec22, stronger effect = lower value 1.07 | S. cerevisiae deletion strains, locus YLR330W, strain CHS5, stronger effect = lower value 0.977 | S. cerevisiae deletion strains, locus YLR342W, strain FKS1 (second series), stronger effect = lower value 0.985 | S. cerevisiae deletion strains, locus YLR371W, strain rom2, stronger effect = lower value 0.972 | S. cerevisiae deletion strains, locus YLR418C, strain cdc73, stronger effect = lower value 0.956 | S. cerevisiae deletion strains, locus YML016C, strain PPZ1, stronger effect = lower value 0.978 | S. cerevisiae deletion strains, locus YML032C, strain rad52, stronger effect = lower value 1 | S. cerevisiae deletion strains, locus YML124C, strain tub3, stronger effect = lower value 0.985 | S. cerevisiae deletion strains, locus YMR078C, strain ctf18, stronger effect = lower value 0.987 | S. cerevisiae deletion strains, locus YMR223W, strain ubp8, stronger effect = lower value 0.971 | [14] 0.978 | [15] 1.01 | S. cerevisiae deletion strains, locus YNL067W, strain RPL9B, stronger effect = lower value 1.01 | [16] 0.968 | [17] 1 | [6] 0.9 | S. cerevisiae deletion strains, locus YNL233W, strain BNI4, stronger effect = lower value 0.996 | S. cerevisiae deletion strains, locus YNL250W, strain rad50, stronger effect = lower value 0.987 | S. cerevisiae deletion strains, locus YNL271C, strain bni1, stronger effect = lower value 0.999 | S. cerevisiae deletion strains, locus YNL298W, strain CLA4, stronger effect = lower value 0.99 | S. cerevisiae deletion strains, locus YNL307C, strain MCK1, stronger effect = lower value 0.983 | [27] 0.982 | S. cerevisiae deletion strains, locus YNR052C, strain pop2, stronger effect = lower value 1.01 | S. cerevisiae deletion strains, locus YOL006C, strain TOP1, stronger effect = lower value 0.966 | S. cerevisiae deletion strains, locus YOL012C, strain htz1 1.08 | S. cerevisiae deletion strains, locus YOL147C, strain pex11, stronger effect = lower value 0.987 | S. cerevisiae deletion strains, locus YOR061W, strain CKA2, stronger effect = lower value 0.974 | S. cerevisiae deletion strains, locus YOR069W, strain VPS5, stronger effect = lower value 0.986 | S. cerevisiae deletion strains, locus YOR136W, strain idh2, stronger effect = lower value 0.981 | S. cerevisiae deletion strains, locus YOR144C, strain elg1, stronger effect = lower value 0.991 | S. cerevisiae deletion strains, locus YOR184W, strain ser1, stronger effect = lower value 0.974 | [7] 0.964 | S. cerevisiae deletion strains, locus YOR316C, strain cot1, stronger effect = lower value 0.992 | [24] 0.963 | [25] 0.989 | [8] 0.961 | S. cerevisiae deletion strains, locus YPR119W, strain clb2, stronger effect = lower value 0.987 | S. cerevisiae deletion strains, locus YPR141C, strain kar3, stronger effect = lower value 0.979 | S. cerevisiae deletion strains, locus YPR163C, strain tif3, stronger effect = lower value 0.992 | S. cerevisiae deletion strains, locus YPR167C, strain met16, stronger effect = lower value 0.997 | S. cerevisiae deletion strains, strain wtn01, stronger effect = lower value 1.01 | S. cerevisiae strains, strain wild type, stronger effect = lower value 0.98
